The values below come from PubChem BioAssay (Tox21).

A short description of experiment [1]: qHTS assay to identify aromatase inhibitors - cell viability counter screen (AID 743084).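 Further: cells stimulated with testosterone during compound exposure; nearly all actives have a fitted effect of over 55% in size.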 Background: qHTS replaces the single test concentration by a dilution series.
Experiment [2] deals with Aryl hydrocarbon receptor (Homo sapiens) (UniProt P35869). The experiment is described as follows: qHTS assay to identify small molecule that activate the aryl hydrocarbon receptor (AhR) signaling pathway (AID 743085). Further: nearly all actives have a fitted effect of over 15% in size. Further: potency means the concentration at half of the fitted maximal effect.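 On activation: HG2L7.5c1 human HepG2 liver cells with stably integrated DRE-driven firefly reporter; series mostly up to about 70 µM.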 The method, boiled down: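 Steps: seed HepG2-AhR-luc cells; allow 5 h at 37C; pin-transfer test compound or vehicle; incubate 24 h at 37C; add viability dye (30 min, 37C) and read fluorescence; add luciferase substrate (30 min, RT) and read luminescence.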

A short description of experiment [3]: qHTS assay to identify small molecule that activate the aryl hydrocarbon receptor (AhR) signaling pathway - cell viability counter screen (AID 743086).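 Further: HepG2 liver cells carrying the AhR DRE luciferase reporter; series mostly up to about 70 µM; nearly all actives have a fitted effect of over 45% in size.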 The method, boiled down: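 HepG2-AhR-luc (HG2L7.5c1) cells, 4000/well, treated 24 h at 37 C with compound; viability measured as CellTiter-Fluor fluorescence after 30 min in the same wells as the luciferase read.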

Experiment [4] concerns the target Peroxisome proliferator-activated receptor gamma (Homo sapiens) (UniProt P37231). As to the kind of experiment: qHTS assay to identify small molecule agonists of the peroxisome proliferator-activated receptor gamma (PPARg) signaling pathway (AID 743094; active means well fitted activation curve with a large enough effect in the signal ratio in the repeat runs, not every such curve was filed as active; the % refers to the signal ratio). The method, boiled down:
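Agonism was assessed in a beta-lactamase reporter system, HEK293H cells with a stably integrated UAS-bla construct under PPARg control; the 17 h treatment at 37C preceded a 1 h room-temperature FRET substrate read.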

Experiment [5] shares this target. The experiment is described as follows: qHTS assay to identify small molecule antagonists of the peroxisome proliferator-activated receptor gamma (PPARg) signaling pathway (AID 743191; calls by dose curve; further: series mostly up to about 63 µM; nearly all actives have a fitted effect of over 30% in size). The method, boiled down:
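GeneBLAzer PPARg UAS-bla HEK293H cells, 5 h post-plating, exposed to compounds 17 h at 37C. LiveBLAzer B/G FRET substrate added for 1 h at room temperature; beta-lactamase reporter read by fluorescence intensity.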

Experiment [6] can be described thus: qHTS assay to identify small molecule antagonists of the peroxisome proliferator-activated receptor gamma (PPARg) signaling pathway - cell viability counter screen (AID 743194). Further: nearly all actives have a fitted effect of over 55% in size. The method, boiled down: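 Cytotoxicity counter screen in PPARg-bla HEK293H cells, same wells as reporter assay. Compounds plus 50 nM rosiglitazone (final) for 17 h at 37 C, then viability read by CellTiter-Glo luminescence.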

Experiment [7] in a line: qHTS assay for small molecule agonists of the antioxidant response element (ARE) signaling pathway (AID 743202; active means well fitted activation curve with a large enough effect in the signal ratio in the repeat runs, not every such curve was filed as active; the % refers to the signal ratio). The method, boiled down: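 HepG2 ARE-bla cells; 16 h treatment at 37 C; FRET-based beta-lactamase fluorescence read after 2 h substrate incubation at room temperature.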
The nature of experiment [8]: qHTS assay for small molecule agonists of the antioxidant response element (ARE) signaling pathway - cell viability counter screen (AID 743203; calls by dose curve; further: nearly all actives have a fitted effect of over 55% in size). The method, boiled down:
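ATP content via CellTiter-Glo luminescence served as the viability measure. Cells: ARE-bla HepG2, 2,000 per well. Exposure: 16 hrs, 37C/5% CO2.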

Experiment [9] can be described thus: qHTS assay for small molecule activators of the heat shock response signaling pathway - cell viability counter screen (AID 743209). Further: nearly all actives have a fitted effect of over 50% in size. The method, boiled down: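 Compounds dissolved in DMSO were added to overnight-plated HSE-bla HeLa cells and left 5 h at 37 C. Cell viability was quantified by luminescence using CellTiter-Glo.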
A short description of experiment [10]: qHTS assay for small molecule activators of the heat shock response signaling pathway (AID 743210; active means well fitted activation curve with a large enough effect in the signal ratio in the repeat runs, with a control signal flat, not every such curve was filed as active; the % refers to the signal ratio;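 further: HeLa cells with beta-lactamase reporter driven by heat shock elements; series mostly up to about 63 µM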). The method, boiled down: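 Following overnight attachment, HSE-bla HeLa cells received test compounds for 5 h at 37 C; beta-lactamase activity was then detected via FRET substrate fluorescence.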
Experiment [11] is described as follows: qHTS assay to identify small molecule agonists of the peroxisome proliferator-activated receptor delta (PPARd) signaling pathway - cell viability counter screen (AID 743211). Further: nearly all actives have a fitted effect of over 55% in size. The method, boiled down: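 Viability of GeneBLAzer PPARd UAS-bla HEK293H cells was assessed after 17 h compound incubation at 37C, using CellTiter-Glo reagent added after the reporter read and luminescence recorded 30 min later.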

Experiment [12] concerns the target Peroxisome proliferator-activated receptor delta (Homo sapiens) (UniProt Q03181). As to the kind of experiment: qHTS assay to identify small molecule agonists of the peroxisome proliferator-activated receptor delta (PPARd) signaling pathway (AID 743212; calls by dose curve). The method, boiled down:
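Tox21 library screened in GeneBLAzer PPARd UAS-bla HEK293H cells. After compound treatment at 37 C, a FRET-based beta-lactamase substrate was applied for 2 h and fluorescence recorded.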

Experiment [13] can be described thus: qHTS assay to identify small molecule antagonists of the peroxisome proliferator-activated receptor delta (PPARd) signaling pathway - cell viability counter screen (AID 743213). Further: nearly all actives have a fitted effect of over 50% in size. The method, boiled down: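 Same-well viability: cells pre-incubated 5 h, dosed with compound plus 300 nM L165041, kept 17 h at 37 C, FRET substrate 2 h RT, then CellTiter-Glo 30 min RT and luminescence.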

The target in experiment [14] is Peroxisome proliferator-activated receptor delta (Homo sapiens) (UniProt Q03181). As to the kind of experiment: qHTS assay to identify small molecule antagonists of the peroxisome proliferator-activated receptor delta (PPARd) signaling pathway (AID 743215; active means well fitted inhibition curve with a large enough effect in the signal ratio in the repeat runs, not every such curve was filed as active; the % refers to the signal ratio;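 further: cells stimulated with agonist L165041 at 300 nM final during compound exposure; series mostly up to about 62 µM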). The method, boiled down: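 Here, a reporter line (HEK293H, beta-lactamase under a UAS) measures PPARd signaling. Compounds are tested against agonist L165041 at 300 nM final concentration over 17 h at 37 C, with fluorescence read after substrate.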

Experiment [15] is described as follows: qHTS assay to identify small molecule agonists of the farnesoid-X-receptor (FXR) signaling pathway - cell viability counter screen (AID 743218). Further: nearly all actives have a fitted effect of over 45% in size. The method, boiled down:
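Quantitative HTS counter screen measuring ATP-based viability via CellTiter-Glo luminescence in HEK 293T cells carrying a UAS-driven beta-lactamase reporter, after 16 h compound exposure at 37 C.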

Experiment [16] in a line: qHTS assay to identify small molecule antagonists of the farnesoid-X-receptor (FXR) signaling pathway - cell viability counter screen (AID 743221; active means well fitted cell-killing curve with a large enough effect in the repeat runs, not every such curve was filed as active; further: nearly all actives have a fitted effect of over 50% in size). The method, boiled down:
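Quantitative HTS of the Tox21 10K library run in parallel with the beta-lactamase reporter read. HEK 293T cells carrying a UAS-driven bla reporter got compound and 50 uM CDCA (final) for 16 h; ATP-based luminescence followed.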

The target in experiment [17] is Vitamin D3 receptor (Homo sapiens) (UniProt P11473). The experiment is described as follows: qHTS assay to identify small molecule agonists of the vitamin D receptor (VDR) signaling pathway (AID 743222; calls by dose curve). The method, boiled down: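 Tox21 cell reporter format: VDR-bla line, 16 h compound exposure in 5% CO2 at 37C, then fluorescence intensity after 2 h with LiveBLAzer B/G FRET substrate.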

Experiment [18] deals with Bile acid receptor (Homo sapiens) (UniProt Q96RI1). The experiment is described as follows: qHTS assay to identify small molecule antagonists of the farnesoid-X-receptor (FXR) signaling pathway (AID 743217; active means well fitted inhibition curve with a large enough effect in the signal ratio in the repeat runs, not every such curve was filed as active; the % refers to the signal ratio). The method, boiled down:
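Test compounds are pin-transferred onto FXR-bla HEK 293T cells, then chenodeoxycholic acid is added at 50 uM final. After 16 h at 37 °C, LiveBLAzer B/G substrate is applied for 2 h at room temperature and fluorescence read.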

Experiment [19] shares this target. As to the kind of experiment: qHTS assay to identify small molecule agonists of the farnesoid-X-receptor (FXR) signaling pathway (AID 743220; active means well fitted activation curve with a large enough effect in the signal ratio in the repeat runs, not every such curve was filed as active; the % refers to the signal ratio). The method, boiled down:
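FXR-UAS-bla HEK 293T cells carrying a UAS-driven beta-lactamase reporter were plated for 5 h at 37C/5% CO2, then exposed to DMSO-dissolved Tox21 10K compounds for 16 h at 37C. A LiveBLAzer B/G FRET substrate was loaded for 2 h at room temperature before fluorescence reading.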

Experiment [20] concerns the target Vitamin D3 receptor (Homo sapiens) (UniProt P11473). The experiment is described as follows: qHTS assay to identify small molecule antagonists of the vitamin D receptor (VDR) signaling pathway (AID 743223; active means well fitted inhibition curve with a large enough effect in the signal ratio in the repeat runs, not every such curve was filed as active; the % refers to the signal ratio). The method, boiled down:
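Fluorescence from LiveBLAzer B/G FRET substrate, read after 2 h at room temperature, reflects beta-lactamase reporter activity in VDR-bla cells treated 16 h at 37C with compounds and agonist 1alpha,25-dihydroxyvitamin D3 (3 nM final).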

Records with an inconclusive call do not appear. Where a structure was tested more than once in an assay, its records may differ in their call. Calls of active or inactive are those of the source. Unless noted, the call rests on the fitted dose curve; in most records, active means well fitted curve in the direction sought with a large enough effect in the repeat runs; inconclusive means weak or mixed curves; inactive means no such curve, though single readings can be large; an effect the other way counts as inactive or inconclusive.

Peroxisome proliferator-activated receptor delta (Homo sapiens), sequence (Q03181 whole entry, looked up): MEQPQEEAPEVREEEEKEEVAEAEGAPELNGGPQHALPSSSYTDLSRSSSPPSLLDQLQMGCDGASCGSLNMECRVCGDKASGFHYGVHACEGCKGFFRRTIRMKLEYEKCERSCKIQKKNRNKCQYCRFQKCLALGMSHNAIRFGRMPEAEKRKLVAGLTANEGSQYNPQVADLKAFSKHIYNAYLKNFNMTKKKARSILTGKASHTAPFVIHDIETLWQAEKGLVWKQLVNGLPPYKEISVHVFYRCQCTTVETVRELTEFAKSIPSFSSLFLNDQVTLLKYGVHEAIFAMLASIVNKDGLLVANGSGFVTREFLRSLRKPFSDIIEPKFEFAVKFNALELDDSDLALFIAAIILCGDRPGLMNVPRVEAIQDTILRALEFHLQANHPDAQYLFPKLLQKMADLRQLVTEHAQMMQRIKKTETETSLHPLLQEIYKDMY
Peroxisome proliferator-activated receptor gamma (Homo sapiens), sequence (P37231 whole entry, looked up): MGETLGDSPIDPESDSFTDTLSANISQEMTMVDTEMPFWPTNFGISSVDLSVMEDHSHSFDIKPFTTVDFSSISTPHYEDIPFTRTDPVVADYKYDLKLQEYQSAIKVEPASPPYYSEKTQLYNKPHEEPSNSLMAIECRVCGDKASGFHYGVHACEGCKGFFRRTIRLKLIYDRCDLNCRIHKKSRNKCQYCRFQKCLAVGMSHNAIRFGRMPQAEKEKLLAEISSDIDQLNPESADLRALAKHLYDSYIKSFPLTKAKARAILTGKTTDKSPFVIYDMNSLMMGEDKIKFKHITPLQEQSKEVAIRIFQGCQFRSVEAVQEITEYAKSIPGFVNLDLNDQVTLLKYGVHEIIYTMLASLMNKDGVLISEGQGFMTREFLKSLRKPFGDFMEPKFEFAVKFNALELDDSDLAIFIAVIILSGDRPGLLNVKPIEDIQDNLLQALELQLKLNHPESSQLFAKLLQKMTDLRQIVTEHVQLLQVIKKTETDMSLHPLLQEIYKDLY
Aryl hydrocarbon receptor (Homo sapiens), sequence (P35869 whole entry, looked up): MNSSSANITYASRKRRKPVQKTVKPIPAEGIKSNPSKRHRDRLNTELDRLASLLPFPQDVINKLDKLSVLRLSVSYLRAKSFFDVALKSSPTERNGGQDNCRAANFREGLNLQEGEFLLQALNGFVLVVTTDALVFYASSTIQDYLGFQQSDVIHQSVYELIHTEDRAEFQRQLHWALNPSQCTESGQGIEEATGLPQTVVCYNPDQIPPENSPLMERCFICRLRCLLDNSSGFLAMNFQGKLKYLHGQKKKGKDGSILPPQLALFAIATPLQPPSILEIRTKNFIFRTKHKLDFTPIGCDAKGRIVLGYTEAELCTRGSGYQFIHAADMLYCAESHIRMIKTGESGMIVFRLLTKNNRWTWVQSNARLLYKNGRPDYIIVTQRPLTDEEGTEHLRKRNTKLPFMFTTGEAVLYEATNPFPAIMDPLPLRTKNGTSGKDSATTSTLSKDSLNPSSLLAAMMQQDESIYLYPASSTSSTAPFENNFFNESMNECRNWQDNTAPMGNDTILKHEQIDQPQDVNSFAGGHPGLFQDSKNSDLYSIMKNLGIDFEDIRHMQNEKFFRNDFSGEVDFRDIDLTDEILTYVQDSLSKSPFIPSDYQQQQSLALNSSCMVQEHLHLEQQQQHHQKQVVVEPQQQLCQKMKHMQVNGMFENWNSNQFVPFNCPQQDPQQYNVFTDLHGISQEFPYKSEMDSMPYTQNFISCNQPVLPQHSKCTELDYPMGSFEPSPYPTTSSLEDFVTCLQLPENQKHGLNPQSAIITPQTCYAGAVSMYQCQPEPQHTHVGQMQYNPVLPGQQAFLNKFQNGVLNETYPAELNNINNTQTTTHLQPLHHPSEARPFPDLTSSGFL
Bile acid receptor (Homo sapiens), sequence (Q96RI1 whole entry, looked up): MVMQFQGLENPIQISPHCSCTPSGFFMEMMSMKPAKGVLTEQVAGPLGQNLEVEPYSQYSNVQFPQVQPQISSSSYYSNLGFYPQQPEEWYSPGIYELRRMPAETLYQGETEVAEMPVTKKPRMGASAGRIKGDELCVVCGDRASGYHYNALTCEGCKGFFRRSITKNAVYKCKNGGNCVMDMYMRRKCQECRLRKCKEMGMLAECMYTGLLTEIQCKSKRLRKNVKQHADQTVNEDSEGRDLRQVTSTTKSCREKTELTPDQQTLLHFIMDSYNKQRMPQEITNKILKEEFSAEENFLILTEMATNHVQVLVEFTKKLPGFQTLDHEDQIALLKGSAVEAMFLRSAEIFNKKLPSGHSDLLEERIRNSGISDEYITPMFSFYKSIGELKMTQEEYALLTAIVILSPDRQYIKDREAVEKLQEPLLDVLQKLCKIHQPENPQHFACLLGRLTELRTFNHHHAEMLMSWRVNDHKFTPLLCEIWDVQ
Vitamin D3 receptor (Homo sapiens), sequence (P11473 whole entry, looked up): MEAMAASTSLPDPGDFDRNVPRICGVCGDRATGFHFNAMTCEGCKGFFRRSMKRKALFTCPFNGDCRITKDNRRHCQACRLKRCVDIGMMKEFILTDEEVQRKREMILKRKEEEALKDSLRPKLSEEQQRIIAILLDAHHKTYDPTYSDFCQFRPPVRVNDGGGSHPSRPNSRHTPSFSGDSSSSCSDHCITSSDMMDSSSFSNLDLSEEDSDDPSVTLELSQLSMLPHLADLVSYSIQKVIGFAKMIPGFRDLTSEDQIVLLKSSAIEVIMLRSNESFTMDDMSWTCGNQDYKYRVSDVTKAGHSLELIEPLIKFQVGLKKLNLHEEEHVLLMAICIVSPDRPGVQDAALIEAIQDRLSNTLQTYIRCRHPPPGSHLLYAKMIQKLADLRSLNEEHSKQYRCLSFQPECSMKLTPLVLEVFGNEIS

For the compound `NC1CCCCC1`, the Potency result in experiment [1], in experiment [3], in experiment [4], in [5], in experiment [6] and in experiment [7] was “inactive” throughout. Besides, the Potency entry in experiment [8], in experiment [9], in experiment [11], in [12], in experiment [13] and in experiment [14] was “inactive” each time. Moreover, the Potency entry in experiment [15], in experiment [16] and in [17] was “inactive” each time. In addition, the Potency in [2] was 30.8 µM (active) and inactive. For the same compound, the call in experiment [10] was inactive.
Regarding `CC1(C)O[C@@H]2C[C@H]3[C@@H]4CCC5=CC(=O)C=C[C@]5(C)[C@@]4(F)[C@@H](O)C[C@]3(C)[C@]2(C(=O)CO)O1`, the Potency result in experiment [1], in experiment [2], in [3], in [4], in [5] and in experiment [6] was “inactive” in each case. Moreover, the Potency result in experiment [7], in experiment [8], in [9], in [11], in experiment [12] and in [13] was “inactive” throughout. Besides, the Potency result in experiment [14], in experiment [18], in [15], in experiment [16], in experiment [17] and in experiment [20] was “inactive” in each case. Also, the call in experiment [19] was inactive.
With `CS(=O)(=O)OCCCCOS(C)(=O)=O`, the Potency entry in experiment [1], in experiment [2], in experiment [3], in [4], in experiment [5] and in experiment [6] was “inactive” in each case. Further, the Potency result in experiment [7], in experiment [8], in experiment [9], in [11], in [12] and in experiment [13] was “inactive” each time. In addition, the Potency result in [14], in experiment [15], in experiment [16] and in [17] was “inactive” each time. In experiment [10], the outcome was inactive.
As to `NS(=O)(=O)O`, the Potency result in [1], in [2], in experiment [3], in [4], in [5] and in experiment [6] was “inactive” each time. For the same compound, the Potency result in experiment [7], in [8], in [9], in [11], in experiment [12] and in experiment [13] was “inactive” in each case. Also, the Potency result in [14], in experiment [15], in experiment [16] and in [17] was “inactive” each time. In addition, the outcome in experiment [10] was inactive.
Consider `O=c1[nH]cnc2c1ncn2[C@H]1CC[C@@H](CO)O1`, for which the Potency entry in [1], in experiment [2], in experiment [3], in experiment [4], in [5] and in experiment [6] was “inactive” in each case. The Potency result in experiment [7], in [8], in [9], in experiment [11], in [12] and in [13] was “inactive” throughout. For the same compound, the Potency result in [14], in experiment [15] and in experiment [16] was “inactive” throughout.
With `NS(=O)(=O)c1cc2c(cc1Cl)NCNS2(=O)=O`, the Potency entry in experiment [1], in [2], in [3], in [4], in experiment [5] and in experiment [6] was “inactive” each time. Also, the Potency result in [7], in experiment [8], in experiment [9], in experiment [11], in experiment [13] and in [18] was “inactive” each time. In addition, the Potency entry in [15], in experiment [16] and in experiment [17] was “inactive” in each case. Moreover, the compound was classed as inactive in experiment [10] and in experiment [19].
For `Cc1cn([C@H]2C=C[C@@H](CO)O2)c(=O)[nH]c1=O`, the Potency result in [1], in [2], in experiment [3], in [4], in experiment [5] and in experiment [6] was “inactive” throughout. In addition, the Potency entry in experiment [7], in [8], in [9], in experiment [11], in experiment [12] and in experiment [13] was “inactive” throughout. Further, the Potency entry in [14], in [18], in experiment [15], in experiment [16], in [17] and in [20] was “inactive” throughout. Further, the compound was called inactive in experiment [10] and in experiment [19].
